Source: PubChem (several laboratories)
PLC-gamma1 inh: PLC-gamma1 (human) inhibition, primary screen | 370,000 compounds, 0.84% hits | purified PLC-gamma1, fluorogenic substrate, fluorescence | inhibition, % at 12.2 µM
H9c2 protect: modulators protecting cardiomyocytes from myocardial damage; H9c2 cardiomyocytes, H2O2 injury protection, ATPLite, 2 h; protection from H2O2 cell death, % at 20 µM; 360,000 compounds, 0.63% hits; AID 588492;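 active means compounds giving at least 50% protection of heart cells from peroxide-induced death in the single-dose screen, raw or plate-pattern-corrected value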;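 further: 0% = DMSO wells with peroxide and 100% = DMSO wells without peroxide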
FAS-TE inh: inhibitors of human fatty acid synthase thioesterase domain. P49327. recombinant FAS-TE, OMFH fluorogenic substrate, fluorescence endpoint. inhibition, % at 15 µM. 360,000 compounds, 0.67% hits. AID 602261;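 active means compounds whose normalised, plate-corrected inhibition of enzyme fluorescence in the single-dose primary screen is 50% or more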;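 further: 0% = DMSO with enzyme and 100% = substrate without enzyme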
PLC-beta3 inh: inhibitors of human phospholipase C beta3; Q01970; Purified PLC-beta3, fluorogenic substrate, fluorescence; inhibition, % at 12.2 µM; 370,000 compounds, 0.18% hits; AID 720704; in the data active means inhibition above about 11%;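 further: 0% = median of compound wells on plate and 100% = full blocker control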
PLCgamma1 ctr: inhibits human PLC-gamma1 in PLC-beta3 counter-screen. shares compounds with PLC-gamma1 inh. purified PLC-gamma1, fluorogenic substrate, fluorescence. inhibition, % at 12.3 µM. 3,300 compounds, 3.1% hits. AID 743258
PLCb3 confirm: confirmation of human PLC-beta3 inhibitors; inhibition, % at 12.3 µM; shares compounds with PLC-gamma1 inh; 3,300 compounds, 1% hits; purified PLC-beta3, fluorogenic substrate fluorescence; in the data active means inhibition above about 11%
* hit, by the source's call; / = no result given. Sampled rows, rich in hits. Any-hit rate of the full collection: about 2.2%. Unless noted, no stated cut-off is given here; in the data, active means inhibition above about 9.5%; inactive means the rest.

SMILES	PLC-gamma1 inh	H9c2 protect	FAS-TE inh	PLC-beta3 inh	PLCgamma1 ctr	PLCb3 confirm
COc1ccc(Cl)cc1CN1CCN(c2nc(C)cc(C)c2C#N)CC1	-27	-3	16	-26	/	/
O=C1CCCN1c1ccc(S(=O)(=O)Oc2cccc(Cl)c2)cc1[N+](=O)[O-]	9.6*	-23	14	3	-3	4
NN1C(=O)/C(=C\c2ccco2)SC1=S	18*	0	-2	-8	-7	-5
Cc1cccc(C(=O)N/N=C/c2ccc(OC3CSC3)cc2)c1	0	22	-5	-2	/	/
CCOc1cc(CNCc2ccccc2)ccc1OCc1ccc(Cl)cc1	17*	-23	6	1	-1	-1
Cn1c(=O)c(C(=O)c2ccccc2)nc2ccccc21	-26	17	1	-36	/	/
CCCCCCCCNS(=O)(=O)CC1NCc2cc(OC)ccc21 (stereo unspecified)	-22	/	/	-33	/	/
COc1cccc(Oc2ccc(S(=O)(=O)N3CCCC3)cc2[N+](=O)[O-])c1	9.6*	-8	19	-3	2	1
Cc1cc(C)cc(N(CC(=O)NC2CCCC2)S(=O)(=O)c2c(C)[nH]c(=O)[nH]c2=O)c1	11*	5	-7	6	1	-7
CCOc1ccccc1OCC(=O)NC1CCCCC1	11*	1	-5	4	-3	0
Nc1c(-c2ccc(C(F)(F)F)cc2)nc2ncccn12	-48	/	/	-52	/	/
CC12CC3(C)CC(C)(C1)CC(C(N)=O)(C2)C3	11*	0	-3	13*	4	-2
C/C=C/C=C/C(=O)N1C[C@H](C)N(C)C[C@H]1C	1	/	/	-3	/	/
COc1cc(/C=C2\C(=O)N(c3ccccc3)N=C2C)ccc1Oc1ccc([N+](=O)[O-])cc1[N+](=O)[O-]	10*	-8	6	4	2	-1
CC(=O)c1ccc(NC(=S)NC(NC(=O)c2ccco2)C(Cl)(Cl)Cl)cc1 (stereo unspecified)	8	-19	4	12*	3	-1
Cc1c(C(=O)N2CCCCC2)nnn1-c1nonc1N	19*	14	-11	2	-7	-3
O=[N+]([O-])c1cnc2ccccc2c1Sc1ccccc1	-4	/	/	0	/	/
COc1ccc(-n2c(CN3CCN(c4ccccc4OC)CC3)nc3ccc([N+](=O)[O-])cc3c2=O)c(OC)c1	1	7	32	-3	/	/
COC(=O)[C@]12C[C@H](CC(=O)N3CCSCC3)C(=O)N(Cc3ccccc3)C1=C[C@H](COCc1ccccc1)O[C@@H]2C	-1	/	/	0	/	/
CCOC(=O)C1CCCN(C(=O)c2cc(S(=O)(=O)N3CCCCC3)ccc2Cl)C1 (stereo unspecified)	6	-14	-1	8	/	/
COc1ccc(NC(=O)C2CCCN(S(C)(=O)=O)C2)cc1OC (stereo unspecified)	10*	4	-8	-1	-5	-4
CCOC(=O)Cn1nnc(-c2ccccc2)n1	3	-7	-1	14*	-2	2
CNC(=O)CN1C(=O)CSc2ncccc21	4	5	-2	14*	2	2
CCN(C(=O)COC(=O)c1ccc(OCc2c(C)noc2C)cc1)c1ccccc1	14*	-14	3	2	-1	0
O=C1/C(=C/c2ccco2)SC(=S)N1c1cccnc1	12*	1	0	-18	-1	-14
SMILES	PLC-gamma1 inh	H9c2 protect	FAS-TE inh	PLC-beta3 inh	PLCgamma1 ctr	PLCb3 confirm
O=C(OCc1ccccc1)N1CCC2CC1c1cc(N3CCN(C(=S)NCCc4ccccc4)CC3)ccc12 (stereo unspecified)	3	-3	25	5	/	/
CCOC(=O)c1c(S(=O)(=O)Nc2ccc(F)cc2Cl)c(C)n(C)c1C	11*	1	16	1	-2	-1
Cc1cc(C)cc(N(CCC#N)C(=O)COC(=O)CN2C(=O)NC(C)(C)C2=O)c1	1	-5	-6	-1	/	/
COc1ccccc1NS(=O)(=O)c1ccc(N/N=C(\C)C(C)C)c([N+](=O)[O-])c1	9.9*	-20	32	13*	8	3
CCCOP(=O)(c1ccc(N(C)C)cc1)C(O)c1ccccc1OC (stereo unspecified)	10*	0	-8	5	-1	1
CSc1ccc(C(c2c(C(=O)O)[nH]c3ccccc23)c2c(C(=O)O)[nH]c3ccccc23)cc1	-7	4	13	-22	/	/
CN(Cc1ccccc1)C(=O)COc1cc(Cl)ccc1Cl	/	6	12	/	/	/
